In PubChem BioAssay AID1508622 (National Center for Advancing Translational Sciences (NCATS), 2021):
Calls of active or inactive are those of the source. The call rests on the fitted dose curve; in most records, active means well fitted activation curve with a large enough effect; inconclusive means small, poorly fitted or top-dose-only effect; inactive means no such curve, though single readings can be large or run the other way.

Experiment: Confirmatory qHTS for Identification of Small Molecule Activators of Huntingtin-Antisense Promoter Activity
Settings: HEK293 HTT-AS promoter firefly luciferase reporter, 24 h; series mostly up to 57.5 µM
Procedure, shortened: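 HEK293 luciferase reporter cells, 2,500/well, cultured 24 h, then exposed to compounds at up to 57.5 uM final for 24 h at 37C. Firefly luciferase luminescence read; normalized to vehicle (0%) and zero RLU (-100%).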

Potency, inactive:
Cc1cc(NC(=O)CCc2nc3cccnc3n2-c2ccccc2)ccc1Br, CCOC(=O)c1oc2c(c1C)-c1nn(Cc3ccc(Cl)cc3)cc1CC2, COc1cc(Nc2ncc3c(n2)CCN(Cc2cc(F)cc(F)c2)C3)cc(OC)c1, COc1ccc(CCNc2nc3c(c(=O)n(C)c(=O)n3C)n2Cc2ccc(F)cc2)cc1OC, Cc1ccc(S(=O)(=O)n2nc(-c3ccccc3)nc2NCc2ccccc2Cl)cc1, COc1ccc(C)cc1NS(=O)(=O)c1ccc(-c2cnc(C3CC3)o2)cc1, Cc1cc(NC(=O)c2cc(-c3ccc(F)cc3)on2)nn1Cc1ccc(Cl)cc1, CCCN(C(=O)CCc1nc(-c2ccc(C)cc2)no1)c1ccc(OCC)cc1, CC(C)(C)C(=O)NCCc1nc2ccccc2n1CCCCOc1ccc(Cl)cc1, Cc1ccc(NC(=O)Cn2cc(S(=O)(=O)Cc3ccccc3)c3ccccc32)cc1C, COc1ccc(Br)cc1CNC(=O)CSc1n[nH]c(-c2ccccc2)n1, CCC(=O)C1=C(c2cccc([N+](=O)[O-])c2)N(C(=O)CC)n2c(nnc2C2CCCCC2)S1, COc1ccc(CNC(=O)c2ccc3c(c2)CCN3S(=O)(=O)c2ccc(Cl)cc2)cc1, COc1cccc(C(=O)NC(c2ccc(Cl)cc2)c2cc(Cl)c3cccnc3c2O)c1 (centres undefined), Cc1ccc(C)c(N2CCN(C(=O)CCS(=O)(=O)c3ccc4c(c3)CC(=O)N4C)CC2)c1, CCc1c(C)nc2nncn2c1NCc1ccc(OC)cc1, Cc1ccc(-c2nc3sc(CCNS(=O)(=O)c4cc(F)ccc4F)c(C)n3n2)cc1, O=S(=O)(c1ccc(-c2csc(=Nc3ccc(OC(F)(F)Cl)cc3)n2CCCO)cc1)N1CCCC1, CSc1cccc(NC(=O)C2CCN(S(=O)(=O)c3ccc4[nH]c5c(c4c3)CCCCC5)CC2)c1, Cn1c(SCc2ccc(F)cc2)nc2ccc(C(=O)NCc3ccc(F)cc3)cc21, Cc1ccc(C(=O)Nc2ccc(F)cc2)cc1S(=O)(=O)N1CCCCCC1, CC(C)c1ccc(NC(=O)c2ccc(F)c(S(=O)(=O)N3CCCCCC3)c2)cc1, COc1ccc([C@@H]2CNC(=O)C2)cc1OC1CCCC1, COc1cc(OC)c(N(C)C(=O)c2cn(C3CCCC3)c(=O)c3c2c2ccccc2n3C)cc1Cl, Cc1cc(Nc2cccc(C(F)(F)F)c2)nc2ccc(NC(=O)c3cccnc3)cc12, CC(C)(C)c1ccc(C(=O)Nc2ccc3c(c2)CCCN3C(=O)c2cccs2)cc1, CCOC(=O)C1=C(CN2CCN(c3ccccc3F)CC2)NC(=O)NC1c1ccc(OC)cc1 (centres undefined), O=S(=O)(NCc1ccc(F)cc1)c1ccc(N2CCCCS2(=O)=O)cc1, CCOc1cc(CNC(=O)c2sc3ncnc(N(C)C4CCCCC4)c3c2C)ccc1OC, CC(=O)N1CCCc2cc(S(=O)(=O)N3CCCC(C(=O)N4CCN(c5ccccc5)CC4)C3)ccc21 (centres undefined), Cc1ccc(-c2cn3nc(N4CCCC(C(=O)Nc5ccc(F)cc5)C4)sc3n2)cc1 (centres undefined), CCOc1ccc(NC(=O)c2c(Nc3ccccc3C)sc(C(=O)c3ccccc3)c2N)cc1, CCN(CCCNC(=O)CSc1cc(=O)n(CC)c2ccccc12)c1ccccc1, COc1ccc(-c2noc(N3CCN(c4ccc(C)cc4)C(C)C3)n2)cc1OC (centres undefined), COc1ccc(-n2c(/C=C/c3cccc4ccccc34)nc3ccccc3c2=O)cc1Cl, CC1CCN(C(=O)CSc2nnc(NC(=O)Nc3ccccc3)s2)CC1, CCOc1ccc(CN2CCc3nc(N4CCN(c5ccccn5)CC4)ncc3C2)cc1OC, CCN(Cc1ccccc1)C(=O)C1CCN(S(=O)(=O)c2c(C)noc2/C=C/c2ccc(C)cc2)CC1, CCc1c(C)sc2c1CCN(C(=O)Nc1ccc(F)c(Cl)c1)C2c1ccc(F)cc1 (centres undefined)
